# Measurements published in PubChem BioAssay (EPA / NIEHS).
# Values joined by “and” are separate entries in the source; they are usually repeats but may differ in a detail not shown here. Equal values may be shown once. Results filed as inconclusive are left out. Where a structure was tested more than once in an assay, its records may differ in their call. Active and inactive are the calls of the source. The calls were made as follows: active = hit-call score of the fitted dose curve at least 0.9, where 1 is the maximum; inconclusive = response in the unintended direction; inactive = score below 0.9.
# Tests used:
# [1] = target: rat Thyrotropin Releasing Hormone Receptor (TRH), Trhr (gene 25570) (UniProt Q01717); experiment: NVS_GPCR_rTRH: NovaScreen (NVS) G Protein-Coupled Receptor Assay for rat Thyrotropin Releasing Hormone Receptor (TRH) (AID 2283329);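 also: hit means lower bound tracer signal versus DMSO baseline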
# rat Thyrotropin Releasing Hormone Receptor (TRH), Trhr (gene 25570), sequence (Q01717 whole entry, looked up): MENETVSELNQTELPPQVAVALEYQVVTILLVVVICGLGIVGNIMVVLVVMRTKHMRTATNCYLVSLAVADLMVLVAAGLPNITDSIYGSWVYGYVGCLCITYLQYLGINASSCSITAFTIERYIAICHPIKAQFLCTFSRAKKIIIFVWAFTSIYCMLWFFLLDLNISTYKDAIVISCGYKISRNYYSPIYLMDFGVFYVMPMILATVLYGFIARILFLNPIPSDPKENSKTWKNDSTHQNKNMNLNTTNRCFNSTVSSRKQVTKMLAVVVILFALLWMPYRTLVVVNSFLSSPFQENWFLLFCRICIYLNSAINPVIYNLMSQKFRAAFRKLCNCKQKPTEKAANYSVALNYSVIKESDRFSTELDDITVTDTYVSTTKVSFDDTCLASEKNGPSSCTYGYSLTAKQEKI
# Outline: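 Rat forebrain membranes; radioligand displacement at TRH receptor by filter-based scintillation counting, read 4 h after dosing. Duplicate single-point screen at 25 uM, actives rerun in concentration series; loss of signal relative to DMSO.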
# [2] = target: rat Opioid Receptor, Non-selective Sodium (Na+) Binding, Oprm1 (gene 25601) (UniProt P33535); experiment: NVS_GPCR_rOpiate_NonSelectiveNa: NovaScreen (NVS) G Protein-Coupled Receptor Assay for rat Opioid Receptor, Non-selective Sodium (Na+) Binding (AID 2283311)
# rat Opioid Receptor, Non-selective Sodium (Na+) Binding, Oprm1 (gene 25601), sequence (P33535 whole entry, looked up): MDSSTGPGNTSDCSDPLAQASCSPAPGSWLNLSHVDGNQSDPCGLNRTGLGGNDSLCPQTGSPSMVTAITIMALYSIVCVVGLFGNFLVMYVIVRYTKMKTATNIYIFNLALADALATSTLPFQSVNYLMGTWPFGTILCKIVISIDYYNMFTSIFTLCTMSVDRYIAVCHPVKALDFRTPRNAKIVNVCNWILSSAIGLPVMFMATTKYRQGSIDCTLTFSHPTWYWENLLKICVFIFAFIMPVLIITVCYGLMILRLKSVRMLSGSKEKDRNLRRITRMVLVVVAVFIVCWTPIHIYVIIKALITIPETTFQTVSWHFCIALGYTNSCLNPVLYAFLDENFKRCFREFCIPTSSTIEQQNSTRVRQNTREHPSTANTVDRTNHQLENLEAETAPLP
# Outline: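 Rat forebrain membranes, radioligand displacement with filter scintillation counting, 1.5 h incubation. Screened in duplicate at 25 µM; hits then run in concentration-response up to 50 µM; loss of binding fitted versus DMSO.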
# [3] = target: rat Vasopressin 1 Receptor (V1), Avpr1a (gene 25107) (UniProt P30560); experiment: NVS_GPCR_rV1: NovaScreen (NVS) G Protein-Coupled Receptor Assay for rat Vasopressin 1 Receptor (V1) (AID 2283316)
# Outline: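 Radioligand binding on rat liver membranes, 1.5 h incubation, filter-based scintillation counting. Single 25 uM screen in duplicate; chemicals meeting threshold (e.g. 30% inhibition) run in concentration-response up to 50 uM.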
# [4] = target: rat Opioid Receptor, Non-selective Binding, Oprm1 (gene 25601) (UniProt P33535); experiment: NVS_GPCR_rOpiate_NonSelective: NovaScreen (NVS) G Protein-Coupled Receptor Assay for rat Opioid Receptor, Non-selective Binding (AID 2283318)
# rat Opioid Receptor, Non-selective Binding, Oprm1 (gene 25601), sequence (P33535 whole entry, looked up): as above
# Outline: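 Rat forebrain membranes, cell-free radioligand binding with filter-based scintillation counting, read 1.5 h after dosing. Primary screen in duplicate at 25 uM; actives retested in concentration series. Loss of signal versus DMSO baseline scored.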
# [5] = target: Sodium channel protein type 1 subunit alpha (Rattus norvegicus) (UniProt P04774); experiment: NVS_IC_rNaCh_site2: NovaScreen (NVS) Ion Channel Assay for rat Sodium Channel, Site 2 (NaCh) (AID 2283322);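 also: hit means loss of radioligand binding signal relative to DMSO so AC50 marks displacement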
# Outline: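 Membranes: rat forebrain. Format: competitive radioligand displacement, filter separation, scintillation readout, 1 h exposure. Primary screen in duplicate at 25 uM; actives retested in concentration series.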
# [6] = target: human Peripheral-type Benzodiazepine Receptor (PBR), TSPO (gene 706) (UniProt P30536); experiment: NVS_MP_hPBR: NovaScreen (NVS) Membrane Protein Assay for human Peripheral-type Benzodiazepine Receptor (PBR) (AID 2283331);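 also: hits reduce radioligand binding relative to DMSO baseline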
# human Peripheral-type Benzodiazepine Receptor (PBR), TSPO (gene 706), sequence (P30536 whole entry, looked up): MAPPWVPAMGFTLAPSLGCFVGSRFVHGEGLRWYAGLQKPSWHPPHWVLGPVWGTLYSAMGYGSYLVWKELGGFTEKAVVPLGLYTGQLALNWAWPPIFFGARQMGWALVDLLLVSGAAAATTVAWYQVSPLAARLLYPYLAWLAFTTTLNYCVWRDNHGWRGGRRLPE
# Outline: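 Human colonic cell membranes were incubated with test chemical for 1 hour; radioligand binding was measured by filter-based scintillation counting. Primary screen ran in duplicate at 25 uM, with actives followed in concentration series; loss of signal versus DMSO baseline.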
# [7] = target: rat Peripheral-type Benzodiazepine Receptor (PBR), Tspo (gene 24230) (UniProt P16257); experiment: NVS_MP_rPBR: NovaScreen (NVS) Membrane Protein Assay for rat Peripheral-type Benzodiazepine Receptor (PBR) (AID 2283335)
# rat Peripheral-type Benzodiazepine Receptor (PBR), Tspo (gene 24230), sequence (P16257 whole entry, looked up): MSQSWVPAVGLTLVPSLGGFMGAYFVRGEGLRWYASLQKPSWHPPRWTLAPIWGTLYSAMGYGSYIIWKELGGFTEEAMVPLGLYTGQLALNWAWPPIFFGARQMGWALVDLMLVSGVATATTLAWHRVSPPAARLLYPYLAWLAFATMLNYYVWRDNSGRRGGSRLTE
# Outline: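 Rat kidney membranes; radioligand binding with displacement, filter-based scintillation counting, 1 h incubation. Primary screen in duplicate at 25 uM, actives followed in concentration series; loss of binding vs DMSO.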
# [8] = NVS_IC_rCaBTZCHL: NovaScreen (NVS) Ion Channel Assay for Calcium Channel, Type L, Benzothiazepine Site (CaBTZCHL) (AID 2283337)
# Outline: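 Scintillation counting of filter-bound radioligand gave the read-out, with reduced binding versus DMSO scored as activity. Membranes came from rat cortex and were read 1.5 h after compound addition. Chemicals were screened first in duplicate at 25 uM.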
# [9] = target: bovine Gamma-Aminobutyric Acid Type A Receptor BDZ, alpha 5 site (GABARa5), GABRA5 (gene 523515) (UniProt Q08E50); experiment: NVS_LGIC_bGABARa5: NovaScreen (NVS) Ligand-Gated Ion Channel Assay for bovine Gamma-Aminobutyric Acid Type A Receptor BDZ, alpha 5 site (GABARa5) (AID 2283323)
# bovine Gamma-Aminobutyric Acid Type A Receptor BDZ, alpha 5 site (GABARa5), GABRA5 (gene 523515), sequence (Q08E50 whole entry, looked up): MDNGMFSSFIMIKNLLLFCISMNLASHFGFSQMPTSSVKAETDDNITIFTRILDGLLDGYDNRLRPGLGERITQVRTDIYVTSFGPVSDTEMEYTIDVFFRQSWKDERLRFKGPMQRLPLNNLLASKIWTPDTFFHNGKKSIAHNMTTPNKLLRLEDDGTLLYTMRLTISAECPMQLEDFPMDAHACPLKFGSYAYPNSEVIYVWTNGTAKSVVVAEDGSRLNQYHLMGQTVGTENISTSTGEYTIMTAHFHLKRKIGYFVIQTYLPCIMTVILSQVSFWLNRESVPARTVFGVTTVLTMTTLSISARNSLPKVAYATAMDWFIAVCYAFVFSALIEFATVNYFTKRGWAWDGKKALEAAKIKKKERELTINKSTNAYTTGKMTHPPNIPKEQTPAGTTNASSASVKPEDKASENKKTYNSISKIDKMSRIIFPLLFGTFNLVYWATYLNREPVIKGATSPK
# Outline: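 Radioligand competitive displacement binding on bovine hippocampal membranes, read 1 hr after dosing by filter-based scintillation counting. Primary screen at 25 uM in duplicate; actives (e.g. ≥30% inhibition) then run in concentration-response up to 50 uM.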
# [10] = target: rat Adrenergic, Alpha 1A Receptor (Adra1A), Adra1a (gene 29412) (UniProt P43140); experiment: NVS_GPCR_rAdra1A: NovaScreen (NVS) G Protein-Coupled Receptor Assay for rat Adrenergic, Alpha 1A Receptor (Adra1A) (AID 2283296)
# rat Adrenergic, Alpha 1A Receptor (Adra1A), Adra1a (gene 29412), sequence (P43140 whole entry, looked up): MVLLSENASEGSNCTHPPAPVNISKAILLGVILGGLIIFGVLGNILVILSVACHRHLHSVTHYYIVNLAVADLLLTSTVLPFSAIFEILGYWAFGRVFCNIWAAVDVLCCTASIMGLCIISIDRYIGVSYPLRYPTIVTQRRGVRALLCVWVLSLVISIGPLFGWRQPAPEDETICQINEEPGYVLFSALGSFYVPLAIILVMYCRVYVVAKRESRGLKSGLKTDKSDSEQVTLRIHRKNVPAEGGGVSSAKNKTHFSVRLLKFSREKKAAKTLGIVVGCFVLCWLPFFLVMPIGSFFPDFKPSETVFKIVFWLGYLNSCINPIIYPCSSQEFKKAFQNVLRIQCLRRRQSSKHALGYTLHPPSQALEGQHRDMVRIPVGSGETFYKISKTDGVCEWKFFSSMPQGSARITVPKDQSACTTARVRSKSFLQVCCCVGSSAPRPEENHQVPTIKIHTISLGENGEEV
# Outline: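 Rat cortical membranes pretreated with chlorethyl clonidine; competitive radioligand displacement, 1 h. Filter-based scintillation counting. Primary screen in duplicate at 25 uM, actives followed in concentration series.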
# [11] = tested on: rat Adrenergic, Alpha 1B Receptor (Adra1B), gene 24173; experiment: NVS_GPCR_rAdra1B: NovaScreen (NVS) G Protein-Coupled Receptor Assay for rat Adrenergic, Alpha 1B Receptor (Adra1B) (AID 2283297)
# Outline: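 Rat liver membranes, radioligand displacement with filter-based scintillation detection, 1 h incubation. Primary screen in duplicate at 25 uM; actives retested in concentration series; activity relative to DMSO.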
# [12] = target: rat Histamine Receptor (H3), Hrh3 (gene 85268) (UniProt Q9QYN8); experiment: NVS_GPCR_rH3: NovaScreen (NVS) G Protein-Coupled Receptor Assay for rat Histamine Receptor (H3) (AID 2283303)
# rat Histamine Receptor (H3), Hrh3 (gene 85268), sequence (Q9QYN8 whole entry, looked up): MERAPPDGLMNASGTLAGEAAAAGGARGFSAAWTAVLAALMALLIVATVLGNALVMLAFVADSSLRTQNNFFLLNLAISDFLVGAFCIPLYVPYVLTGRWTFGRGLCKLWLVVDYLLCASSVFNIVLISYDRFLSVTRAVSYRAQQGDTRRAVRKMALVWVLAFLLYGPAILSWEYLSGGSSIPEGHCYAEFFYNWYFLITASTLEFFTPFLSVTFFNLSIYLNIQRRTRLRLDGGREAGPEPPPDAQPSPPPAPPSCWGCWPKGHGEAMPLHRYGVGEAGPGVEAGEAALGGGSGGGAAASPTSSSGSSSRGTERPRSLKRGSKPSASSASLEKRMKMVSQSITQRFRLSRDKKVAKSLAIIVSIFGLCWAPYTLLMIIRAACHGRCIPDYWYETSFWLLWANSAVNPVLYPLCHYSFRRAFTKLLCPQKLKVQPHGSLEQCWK
# Outline: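 Rat forebrain membranes incubated 1 h with compound; radioligand displacement measured by filter-based scintillation counting. Single-concentration duplicates at 25 µM, then concentration-response up to 50 µM, relative to DMSO.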
# [13] = target: Adra2b (gene 24174) (UniProt P19328); experiment: NVS_GPCR_rmAdra2B: NovaScreen (NVS) G Protein-Coupled Receptor Assay for hybird cells Adrenergic, Alpha 2B Receptor (Adra2B) (AID 2283306)
# Adra2b (gene 24174), sequence (P19328 whole entry, looked up): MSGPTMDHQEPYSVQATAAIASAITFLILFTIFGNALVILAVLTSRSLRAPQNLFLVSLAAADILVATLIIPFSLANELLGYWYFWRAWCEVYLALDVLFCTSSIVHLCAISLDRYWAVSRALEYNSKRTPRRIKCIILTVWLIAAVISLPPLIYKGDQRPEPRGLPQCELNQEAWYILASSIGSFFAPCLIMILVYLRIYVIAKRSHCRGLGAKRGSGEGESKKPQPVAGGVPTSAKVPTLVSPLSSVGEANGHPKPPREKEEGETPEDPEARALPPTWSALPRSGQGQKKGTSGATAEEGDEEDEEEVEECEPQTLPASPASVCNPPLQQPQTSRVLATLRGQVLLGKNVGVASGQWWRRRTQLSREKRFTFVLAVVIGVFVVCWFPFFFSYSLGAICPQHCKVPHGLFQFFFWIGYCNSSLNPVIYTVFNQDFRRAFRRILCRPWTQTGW
# Outline: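 Radioligand filter-binding assay on membrane proteins from neuroglioma/blastoma hybrid cells (rodent), 1 h after dosing; scintillation counting, loss of signal vs DMSO. Primary screen in duplicate at 25 uM, actives then run in concentration series.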
# [14] = target: rat Glutamate Metabotropic Receptor 5 (MGluR5), Grm5 (gene 24418) (UniProt P31424); experiment: NVS_GPCR_rmMGluR5: NovaScreen (NVS) G Protein-Coupled Receptor Assay for rat Glutamate Metabotropic Receptor 5 (MGluR5) (AID 2283307)
# rat Glutamate Metabotropic Receptor 5 (MGluR5), Grm5 (gene 24418), sequence (P31424 whole entry, looked up): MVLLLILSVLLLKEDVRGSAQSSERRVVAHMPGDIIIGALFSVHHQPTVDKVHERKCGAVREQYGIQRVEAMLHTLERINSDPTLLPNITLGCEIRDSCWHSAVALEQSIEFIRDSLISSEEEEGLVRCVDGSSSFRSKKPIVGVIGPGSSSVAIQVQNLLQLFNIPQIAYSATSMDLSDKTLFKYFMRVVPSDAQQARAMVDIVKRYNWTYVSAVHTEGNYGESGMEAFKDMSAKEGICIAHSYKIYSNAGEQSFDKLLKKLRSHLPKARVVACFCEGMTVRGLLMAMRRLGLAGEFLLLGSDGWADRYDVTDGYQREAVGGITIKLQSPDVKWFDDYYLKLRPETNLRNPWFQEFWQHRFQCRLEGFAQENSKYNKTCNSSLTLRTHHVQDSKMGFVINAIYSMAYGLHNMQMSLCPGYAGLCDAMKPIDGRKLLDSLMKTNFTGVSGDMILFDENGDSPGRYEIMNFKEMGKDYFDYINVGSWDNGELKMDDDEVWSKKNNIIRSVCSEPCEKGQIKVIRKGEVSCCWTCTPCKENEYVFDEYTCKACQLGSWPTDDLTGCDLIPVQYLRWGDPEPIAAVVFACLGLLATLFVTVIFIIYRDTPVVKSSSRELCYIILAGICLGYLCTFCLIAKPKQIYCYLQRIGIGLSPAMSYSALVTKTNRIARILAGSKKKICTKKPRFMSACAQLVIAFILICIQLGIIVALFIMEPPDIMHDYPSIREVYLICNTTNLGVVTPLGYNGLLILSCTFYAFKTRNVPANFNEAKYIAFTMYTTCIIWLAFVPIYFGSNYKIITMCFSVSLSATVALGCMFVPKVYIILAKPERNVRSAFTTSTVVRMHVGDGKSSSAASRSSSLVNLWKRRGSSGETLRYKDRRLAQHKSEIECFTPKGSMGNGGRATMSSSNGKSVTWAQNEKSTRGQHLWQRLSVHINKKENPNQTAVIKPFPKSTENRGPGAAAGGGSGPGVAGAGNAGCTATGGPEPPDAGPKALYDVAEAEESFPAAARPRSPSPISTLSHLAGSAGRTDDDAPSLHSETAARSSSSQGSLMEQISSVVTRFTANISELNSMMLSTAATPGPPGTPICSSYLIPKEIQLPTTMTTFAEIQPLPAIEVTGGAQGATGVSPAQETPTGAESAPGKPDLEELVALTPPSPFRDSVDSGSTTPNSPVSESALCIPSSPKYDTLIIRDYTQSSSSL
# Outline: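 Rat whole-brain membrane preparation; filter-based radioligand binding read by scintillation counting, 1.5 h after dosing. Single-point screen at 25 uM in duplicate; hits over threshold (e.g. 30% inhibition) retested in concentration-response up to 50 uM; loss of signal vs DMSO.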
# [15] = target: rat Neurokinin-1 Receptor (NK1), Tacr1 (gene 24807) (UniProt P14600); experiment: NVS_GPCR_rNK1: NovaScreen (NVS) G Protein-Coupled Receptor Assay for rat Neurokinin-1 Receptor (NK1) (AID 2283309)
# Outline: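 Rat submaxillary gland membranes; radioligand displacement read by filter-based scintillation counting after 1 h. Primary screen in duplicate at 25 uM; actives retested in concentration series; loss of binding fitted versus DMSO.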
# [16] = target: rat Neonicotinoid receptor (NNR), Chrna7 (gene 25302) (UniProt Q05941); experiment: NVS_LGIC_rNNR_BungSens: NovaScreen (NVS) Ligand-Gated Ion Channel Assay for rat Neonicotinoid receptor (NNR) (AID 2283315)
# rat Neonicotinoid receptor (NNR), Chrna7 (gene 25302), sequence (Q05941 whole entry, looked up): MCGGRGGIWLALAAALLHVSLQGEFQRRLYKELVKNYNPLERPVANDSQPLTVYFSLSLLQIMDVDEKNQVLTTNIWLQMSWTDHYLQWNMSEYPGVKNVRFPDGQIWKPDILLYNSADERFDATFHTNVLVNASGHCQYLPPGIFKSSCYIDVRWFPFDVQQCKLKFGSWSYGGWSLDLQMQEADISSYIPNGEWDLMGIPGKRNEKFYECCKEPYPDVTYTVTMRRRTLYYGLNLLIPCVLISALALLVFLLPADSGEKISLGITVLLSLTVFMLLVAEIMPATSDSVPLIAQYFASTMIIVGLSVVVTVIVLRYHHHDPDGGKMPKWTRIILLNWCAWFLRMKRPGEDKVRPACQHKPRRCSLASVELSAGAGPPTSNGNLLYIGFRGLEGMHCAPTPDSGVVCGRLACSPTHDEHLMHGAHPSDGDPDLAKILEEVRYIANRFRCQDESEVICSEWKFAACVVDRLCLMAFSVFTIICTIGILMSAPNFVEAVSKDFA
# Outline: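 Radioligand displacement binding on rat cortical membranes, 2.5 h incubation, filtration and scintillation counting. Loss of specific binding fitted relative to DMSO.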
# [17] = target: rat Gamma-Aminobutyric Acid Type A Receptor, Non-Selective (GABAR-NonSelective), Gabra1 (gene 29705) (UniProt P62813); experiment: NVS_LGIC_rGABAR_NonSelective: NovaScreen (NVS) Ligand-Gated Ion Channel Assay for rat Gamma-Aminobutyric Acid Type A Receptor, Non-Selective (GABAR-NonSelective) (AID 2283326)
# Outline: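 Radioligand displacement on rat whole-brain extract, 1 h, filter scintillation readout; signal loss fitted versus DMSO. Primary screen in duplicate at 25 uM; hits (e.g. ≥30% inhibition) retested in concentration-response up to 50 uM.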
# [18] = target: Voltage-gated inwardly rectifying potassium channel KCNH2 (Homo sapiens) (UniProt Q12809); experiment: NVS_IC_hKhERGCh: NovaScreen (NVS) Ion Channel Assay for human Potassium Channel ERG (KhERGCh) (AID 2283333)
# Outline: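 Cell-free radioligand competition binding on hERG protein extracted from CHO cells, read by filter-based scintillation counting 0.75 h after dosing. Primary screen at 25 uM in duplicate, actives followed in concentration series. Signal loss fitted versus DMSO.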
smiles,measurement,setting,value
CC(C)C(=O)c1ccccc1,outcome,[1],inactive
C#C[C@]1(O)CC[C@H]2[C@@H]3CCc4cc(O)ccc4[C@H]3CC[C@@]21C,outcome,[2],inactive
same,AC50,[3],25 µM (active)
same,AC50,[4],20.5 µM (active)
same,outcome,[5],inactive
same,AC50,[6],2.52 µM (active) and 13.7 µM (active) and 11.4 µM (active)
same,AC50,[7],4.59 µM (active)
same,outcome,[7],inactive
C=CC(=O)OCC(CO)(COC(=O)C=C)COC(=O)C=C,AC50,[6],11 µM (active)
CCC(C)(C)C1CCC(OC)CC1 (configuration not stated),outcome,[1],inactive
CCCCCC1C(=O)CCC1CC(=O)OC (configuration not stated),AC50,[7],11.6 µM (active) and 25 µM (active)
same,outcome,[8],inactive
NC(N)=S,outcome,[1],inactive
C=C(C)C(N)=O,outcome,[9],inactive
CCCCCCCCOS(=O)(=O)O,outcome,[1],inactive
CC12CCC(C1)C(C)(C)C2O (configuration not stated),outcome,[1],inactive
O=C(c1ccc(OCCN2CCCCC2)cc1)c1c(-c2ccc(O)cc2)sc2cc(O)ccc12,AC50,[10],5.36 µM (active)
same,AC50,[11],5.62 µM (active)
same,AC50,[12],25 µM (active)
same,AC50,[13],10.7 µM (active)
same,outcome,[14],inactive
same,AC50,[15],18.2 µM (active)
same,AC50,[2],1.96 µM (active)
same,outcome,[16],inactive
same,AC50,[4],3.64 µM (active)
same,AC50,[5],0.869 µM (active)
same,outcome,[17],inactive
same,outcome,[1],inactive
same,AC50,[18],5.34 µM (active)
same,AC50,[7],6.31 µM (active)
same,outcome,[8],inactive
CC(=O)c1ccc2ccccc2c1,outcome,[1],inactive
CN1CCc2cccc3c2[C@H]1Cc1ccc(O)c(O)c1-3,AC50,[6],1.83 µM (active)
COc1cc(OC)c2ccc(=O)oc2c1,AC50,[6],12.1 µM (active)
same,AC50,[7],0.157 µM (active)
OCC=Cc1ccccc1,outcome,[1],inactive
O=Cc1ccccc1O,outcome,[1],inactive
